Measurements: PubChem BioAssay (NCI)
The panel holds about 83,000 compounds, 20% with a hit somewhere; the sample as a whole holds those more often.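 For each line, cells grew in 96-well plates with the test compound present at a single concentration for 48 hours.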 The source made the active and inactive calls. Rule for the calls: active = growth percent below 10; inactive = the rest.

How the values were obtained:
Assay in all cases: NCI-60 one-dose screen, 48 h (100 = growth as untreated, 0 = no growth, -100 = all killed)
Details in all cases: 10 µM unless noted
EKVX NSCLC = tested on: EKVX NSCLC
SN12C renal = tested on: SN12C renal
UO-31 renal = tested on: UO-31 renal
TK-10 renal = tested on: TK-10 renal
ACHN renal = tested on: ACHN renal
CAKI-1 renal = tested on: CAKI-1 renal
A498 renal = tested on: A498 renal
CCRF-CEM leukemia = tested on: CCRF-CEM leukemia
MOLT-4 leukemia = tested on: MOLT-4 leukemia
SR leukemia = tested on: SR leukemia
RPMI-8226 leukemia = tested on: RPMI-8226 leukemia
OVCAR-8 ovarian = tested on: OVCAR-8 ovarian
OVCAR-5 ovarian = tested on: OVCAR-5 ovarian
OVCAR-4 ovarian = tested on: OVCAR-4 ovarian
SK-OV-3 ovarian = tested on: SK-OV-3 ovarian
IGROV1 ovarian = tested on: IGROV1 ovarian
OVCAR-3 ovarian = tested on: OVCAR-3 ovarian
HS 578T breast = tested on: HS 578T breast
NCI/ADR-RES ovarian = tested on: NCI/ADR-RES ovarian

Measured: growth

CC1(c2ccc(Cl)cc2)OC(=O)CC(=O)O1
inactive: EKVX NSCLC 98.4% | SN12C renal 102% | UO-31 renal 90.3% | TK-10 renal 121% | ACHN renal 98.5% | CAKI-1 renal 94.9% | A498 renal 101% | CCRF-CEM leukemia 100% | MOLT-4 leukemia 100% | SR leukemia 78.5% | RPMI-8226 leukemia 102% | OVCAR-8 ovarian 105% | OVCAR-5 ovarian 103% | SK-OV-3 ovarian 106% | IGROV1 ovarian 108% | OVCAR-3 ovarian 104% | HS 578T breast 105% | NCI/ADR-RES ovarian 106%
active: OVCAR-4 ovarian -2.18%

O=C1NN(C(=O)c2ccc(Cl)cc2)C(c2ccccc2)=N/C1=C\c1ccc(F)cc1
inactive: EKVX NSCLC 90.7% | SN12C renal 78.1% | UO-31 renal 75.6% | TK-10 renal 109% | ACHN renal 83.2% | CAKI-1 renal 85.1% | A498 renal 73.1% | MOLT-4 leukemia 36.2% | SR leukemia 80.2% | RPMI-8226 leukemia 60.3% | OVCAR-8 ovarian 86.6% | OVCAR-5 ovarian 88.8% | OVCAR-4 ovarian 99.1% | SK-OV-3 ovarian 97.4% | IGROV1 ovarian 87.6% | OVCAR-3 ovarian 98.7% | HS 578T breast 95.2% | NCI/ADR-RES ovarian 66.7%

COc1ccc(-c2ccc(C)n2-c2ccc(-c3nc4ccccc4s3)cc2)cc1
inactive: EKVX NSCLC 78% | SN12C renal 86.6% | UO-31 renal 86.6% | TK-10 renal 119% | ACHN renal 90.9% | CAKI-1 renal 76% | A498 renal 65.7% | MOLT-4 leukemia 81.8% | RPMI-8226 leukemia 70.4% | OVCAR-8 ovarian 95.8% | OVCAR-5 ovarian 101% | OVCAR-4 ovarian 92.9% | SK-OV-3 ovarian 80.3% | IGROV1 ovarian 92.8% | OVCAR-3 ovarian 107% | HS 578T breast 97.5% | NCI/ADR-RES ovarian 89.9%

Oc1ccc(Cl)cc1-c1cc(-c2ccc(F)cc2)n[nH]1
inactive: EKVX NSCLC 50.6% | SN12C renal 66.6% | UO-31 renal 37.5% | TK-10 renal 114% | ACHN renal 74.3% | CAKI-1 renal 50.4% | A498 renal 69.6% | MOLT-4 leukemia 60.9% | RPMI-8226 leukemia 28.2% | OVCAR-8 ovarian 73.4% | OVCAR-5 ovarian 83.6% | OVCAR-4 ovarian 25.3% | SK-OV-3 ovarian 74.8% | IGROV1 ovarian 40% | OVCAR-3 ovarian 49.8% | HS 578T breast 65.4% | NCI/ADR-RES ovarian 66.4%

COc1ccc(-c2c(N)n[nH]c2-c2cc(OC)c(OC)c(OC)c2)cc1
inactive: EKVX NSCLC 48% | SN12C renal 38.5% | UO-31 renal 27.3% | TK-10 renal 59.8% | ACHN renal 40% | CAKI-1 renal 57% | MOLT-4 leukemia 25.4% | RPMI-8226 leukemia 27% | OVCAR-8 ovarian 21.2% | OVCAR-5 ovarian 37.5% | OVCAR-4 ovarian 47.7% | SK-OV-3 ovarian 15.4% | IGROV1 ovarian 26.9%
active: A498 renal -3.53% | OVCAR-3 ovarian -36.1% | HS 578T breast -8.33% | NCI/ADR-RES ovarian -20.2%

CNC(=S)NNC(=O)C1CC1
inactive: EKVX NSCLC 105% | SN12C renal 109% | UO-31 renal 77.5% | TK-10 renal 119% | ACHN renal 106% | A498 renal 109% | CCRF-CEM leukemia 97.3% | MOLT-4 leukemia 85.1% | SR leukemia 67.5% | RPMI-8226 leukemia 98.9% | OVCAR-8 ovarian 94.7% | OVCAR-5 ovarian 107% | OVCAR-4 ovarian 113% | SK-OV-3 ovarian 105% | IGROV1 ovarian 118% | OVCAR-3 ovarian 116% | HS 578T breast 112% | NCI/ADR-RES ovarian 110%

COc1cccc(/C=C/C(=O)Nc2cc(OC)c3c(c2)OCO3)c1
inactive: SN12C renal 93.8% | UO-31 renal 101% | TK-10 renal 98.4% | ACHN renal 102% | CAKI-1 renal 93.7% | A498 renal 69.5% | MOLT-4 leukemia 89.5% | SR leukemia 81.5% | RPMI-8226 leukemia 57.1% | OVCAR-8 ovarian 105% | OVCAR-5 ovarian 89.1% | OVCAR-4 ovarian 96.4% | SK-OV-3 ovarian 104% | IGROV1 ovarian 108% | OVCAR-3 ovarian 110% | HS 578T breast 98.8% | NCI/ADR-RES ovarian 93.2%
